{
  "source": "the antibiotic and cytotoxicity screens of Wong et al. (2023)",
  "note": "Screen size: about 39,000 compounds; about 1,500 (3.8%) were called active. The entries come from a sample that favours actives as a whole.",
  "data": [
    {"system": "HSkMC (human skeletal muscle cells)", "assay": "cytotoxicity call (relative viability < 0.9)", "settings": "10 µM", "values": [
      {"molecule": "Cc1cc(C(=O)Nc2cccc3c2O[C@@H](CN(C)Cc2ccc(Oc4ccccc4)cc2)[C@H](C)CN([C@H](C)CO)C3=O)n(C)n1", "cytotoxicity call": "inactive"},
      {"molecule": "C[C@H](CO)N1C[C@H](C)[C@H](CN(C)Cc2ccc(-c3ccccc3)cc2)Oc2ccc(NC(=O)Nc3cccc4ccccc34)cc2C1=O", "cytotoxicity call": "active"},
      {"molecule": "CC(C)(C)NC(=O)C[n+]1cccc(/C=N/O)c1", "cytotoxicity call": "inactive"},
      {"molecule": "COc1ccc(NC(=O)N(C)C[C@@H]2OCCCC[C@@H](C)Oc3ccc(NC(=O)c4ccccc4)cc3C(=O)N([C@@H](C)CO)C[C@H]2C)cc1", "cytotoxicity call": "inactive"},
      {"molecule": "Cc1ccc(S(=O)(=O)N2C[C@@H](O)COC[C@H]3O[C@H](CC(=O)NCc4cccc(C(F)(F)F)c4)CC[C@@H]32)cc1", "cytotoxicity call": "inactive"},
      {"molecule": "CCCCCCCCCCNc1cc(CO)c2cc[nH]c2c1", "cytotoxicity call": "inactive"},
      {"molecule": "CCN(CC)CCNC(=O)COc1ccc(OC)cc1.Cl", "cytotoxicity call": "inactive"},
      {"molecule": "CS(=O)(=O)Nc1ccc2c(c1)[C@@H]1C[C@H](CC(=O)NCc3ccc(-c4ccccc4)cc3)O[C@@H](CO)[C@@H]1O2", "cytotoxicity call": "inactive"},
      {"molecule": "C[C@@H]1CN([C@@H](C)CO)C(=O)c2cc(NS(=O)(=O)c3cn(C)cn3)ccc2O[C@@H](C)CCCCO[C@H]1CN(C)C(=O)Nc1cccc2ccccc12", "cytotoxicity call": "active"},
      {"molecule": "C[C@@H]1CN([C@H](C)CO)C(=O)c2cc(NC(=O)Nc3ccc4c(c3)OCO4)ccc2O[C@@H](C)CCCCO[C@@H]1CN(C)Cc1ccc2c(c1)OCO2", "cytotoxicity call": "inactive"},
      {"molecule": "Cc1noc(C)c1S(=O)(=O)Nc1ccc2c(c1)CC(=O)N([C@@H](C)CO)C[C@H](C)[C@H](CN(C)S(C)(=O)=O)O2", "cytotoxicity call": "inactive"},
      {"molecule": "C[C@H]1CCCCO[C@@H](CN(C)Cc2ccc(C(F)(F)F)cc2)[C@@H](C)CN([C@@H](C)CO)C(=O)c2cc(NC(=O)NC3CCCCC3)ccc2O1", "cytotoxicity call": "active"},
      {"molecule": "Cc1ccc(S(=O)(=O)Nc2ccc3c(c2)C(=O)N([C@@H](C)CO)C[C@H](C)[C@H](CN(C)C(=O)Nc2ccccc2)OCCCC[C@@H](C)O3)cc1", "cytotoxicity call": "inactive"},
      {"molecule": "O=C(O)CCNC(=O)c1cccc([N+](=O)[O-])c1", "cytotoxicity call": "inactive"},
      {"molecule": "O=C(c1cc2n(n1)CCCO2)N1CC(O)C1", "cytotoxicity call": "inactive"},
      {"molecule": "C[C@H]1CN([C@@H](C)CO)C(=O)c2ccccc2-c2ccccc2CO[C@@H]1CN(C)Cc1cccc(C(F)(F)F)c1", "cytotoxicity call": "inactive"},
      {"molecule": "C[C@H](CO)N1C[C@H](C)[C@@H](CN(C)S(=O)(=O)c2ccc(Oc3ccccc3)cc2)OCc2cnnn2CCCC1=O", "cytotoxicity call": "inactive"},
      {"molecule": "C[C@@H]1CCCCO[C@@H](CN(C)S(=O)(=O)c2ccc(Cl)cc2)[C@H](C)CN([C@@H](C)CO)C(=O)c2cc(NC(=O)Nc3cccc4ccccc34)ccc2O1", "cytotoxicity call": "inactive"},
      {"molecule": "COc1ccccc1S(=O)(=O)N[C@H]1C=C[C@@H](CC(=O)N2CCN(C)CC2)O[C@H]1CO", "cytotoxicity call": "inactive"},
      {"molecule": "O=C(O)[C@H]1CCCNC1", "cytotoxicity call": "inactive"},
      {"molecule": "C[C@@H]1CN([C@H](C)CO)C(=O)c2cc(NS(=O)(=O)c3cccs3)ccc2O[C@@H]1CN(C)CC1CC1", "cytotoxicity call": "inactive"},
      {"molecule": "CC(C)=CCc1c2c(c3occ(-c4ccc(O)c(O)c4)c(=O)c3c1O)C=CC(C)(C)O2", "cytotoxicity call": "active"},
      {"molecule": "C[C@@H]1CN([C@@H](C)CO)C(=O)c2cc(C#CC3(O)CCCC3)cnc2O[C@@H]1CN(C)C(=O)C1CCOCC1", "cytotoxicity call": "inactive"},
      {"molecule": "C[C@@H]1CN([C@H](C)CO)C(=O)Cc2cc(NS(=O)(=O)c3ccc(Cl)cc3)ccc2O[C@H]1CN(C)Cc1ccc(-c2ccccc2)cc1", "cytotoxicity call": "active"},
      {"molecule": "C=CCN1C(=O)[C@@]2(O[C@@H](CCO)[C@H]([Si](C)(C)F)[C@H]2C)c2cc(N3C(=O)c4cccc5cccc3c45)ccc21", "cytotoxicity call": "inactive"},
      {"molecule": "CC(C)C[C@H](NC(=O)[C@H](CCc1ccccc1)NC(=O)CN1CCOCC1)C(=O)N[C@@H](Cc1ccccc1)C(=O)N[C@@H](CC(C)C)C(=O)[C@@]1(C)CO1", "cytotoxicity call": "active"},
      {"molecule": "COc1ccc(NC(=O)Nc2ccc3c(c2)C(=O)N([C@H](C)CO)C[C@H](C)[C@@H](CN(C)Cc2ccc(Cl)c(Cl)c2)OCCCC[C@H](C)O3)cc1", "cytotoxicity call": "inactive"},
      {"molecule": "C[C@@H]1CN([C@@H](C)CO)C(=O)c2c(c3ccccc3n2C)-c2ccccc2CO[C@@H]1CN(C)Cc1ccc(-c2ccccc2)cc1", "cytotoxicity call": "active"},
      {"molecule": "Cc1cc(C(=O)Nc2cccc3c2O[C@H](CN(C)Cc2ccc4c(c2)OCO4)[C@@H](C)CN([C@@H](C)CO)C3=O)n(C)n1", "cytotoxicity call": "inactive"},
      {"molecule": "Cc1noc(C)c1NC(=O)Nc1ccc2c(c1)C(=O)N([C@H](C)CO)C[C@H](C)[C@H](CN(C)S(=O)(=O)c1cccs1)OCCCC[C@H](C)O2", "cytotoxicity call": "inactive"},
      {"molecule": "CN1C(=O)c2cc(NC(=O)Cc3cccs3)ccc2OC[C@@H]2O[C@H](CC(=O)NCCc3ccncc3)CC[C@H]21", "cytotoxicity call": "inactive"},
      {"molecule": "C[C@H]1CN([C@@H](C)CO)C(=O)c2cccc(NS(=O)(=O)c3cn(C)cn3)c2O[C@H]1CN(C)S(=O)(=O)c1ccc(F)cc1", "cytotoxicity call": "inactive"},
      {"molecule": "COc1ccc(NC(=O)N(C)C[C@H]2OCCCC[C@@H](C)Oc3ccc(NC(=O)C4CCCCC4)cc3C(=O)N([C@@H](C)CO)C[C@H]2C)cc1", "cytotoxicity call": "inactive"},
      {"molecule": "Cc1ccc(S(=O)(=O)N(C)C[C@H]2Oc3ccc(NC(=O)CCN4CCOCC4)cc3C(=O)N([C@H](C)CO)C[C@@H]2C)cc1", "cytotoxicity call": "inactive"},
      {"molecule": "COc1ccc(S(=O)(=O)Nc2ccc3c(c2)C(=O)N([C@@H](C)CO)C[C@@H](C)[C@H](CN(C)Cc2ccc(C(F)(F)F)cc2)OCCCC[C@@H](C)O3)cc1", "cytotoxicity call": "active"},
      {"molecule": "O=C1N(Cc2ccccc2)Cc2ccccc2[C@H]2OC(c3ccc(OCCCO)cc3)=N[C@@]12Cc1ccccc1", "cytotoxicity call": "inactive"},
      {"molecule": "C[C@@H]1CN([C@@H](C)CO)S(=O)(=O)c2ccc(C#CC3CC3)cc2O[C@H]1CN(C)Cc1ccc(F)cc1", "cytotoxicity call": "inactive"},
      {"molecule": "C[C@@H]1CN([C@H](C)CO)C(=O)Cc2cc(NC(=O)c3ccncc3)ccc2O[C@@H]1CN(C)Cc1ccc(-c2ccccc2)cc1", "cytotoxicity call": "active"},
      {"molecule": "Cc1noc(C)c1S(=O)(=O)Nc1ccc2c(c1)C(=O)N([C@@H](C)CO)C[C@@H](C)[C@@H](CN(C)S(=O)(=O)c1cn(C)cn1)O2", "cytotoxicity call": "inactive"}
    ]}
  ]
}
